Assay [1] can be described thus: qHTS assay to identify small molecules that stimulate interleukin-8 (IL-8) secretion (AID 651758; active = well fitted activation curve with a large enough effect in the signal ratio; the % refers to the signal ratio). The method, boiled down: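 Quantitative HTS in THP-1 monocytic cells at 2000 cells per well, with 16 hrs compound incubation at 37 C. IL-8 in the medium was then quantified by HTRF immunoassay, read after 1-3 hrs at room temperature.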
The nature of assay [2]: qHTS for Inhibitors of Ubiquitin-specific Protease USP2a Using CHOP2 as the Reporter: K633 Counterscreen (AID 652168). Also: series mostly up to about 57 µM. The method, boiled down: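 Detection-system control: fluorescence of K48-linked DiUb-4IQF substrate (100 nM as added) tracked over time, Ex 525/Em 598, with pinned compounds and no enzyme, in pH 8 Tris buffer containing beta-mercaptoethanol and 0.05% Chaps.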

Assay [3] is described as follows: qHTS for Inhibitors of Ubiquitin-specific Protease USP2a Using CHOP2 as the Reporter: Cytotox Assay (AID 652170).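 Also: HCT116 human colon cancer cells at 600 per well; series mostly up to about 46 µM; nearly all actives have a fitted effect of over 70% in size.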 The method, boiled down:
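Cytotoxicity read as ATP luminescence (CellTiter-Glo) after 72 hr compound treatment at 37 deg C. Cells: HCT116, 600/well in DMEM plus 10% FBS. Normalization between DMSO-treated cells and cell-free wells.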

Inconclusive results are not listed. The source made the active and inactive calls. Unless noted, calls follow the shape of the dose curve; as a rule, active = well fitted curve in the direction sought with a large enough effect; inconclusive = small, poorly fitted or top-dose-only effect, or another doubt; inactive = no such curve, though single readings can be large; an effect the other way counts as inactive or inconclusive.

In the case of `NNC(=O)c1ccncc1`, the compound was called inactive in assay [1].
On the same count and under the same terms, the same measure for `Cc1ncc([N+](=O)[O-])n1CCO`: “inactive”.
Turning to `Cc1cc(NS(=O)(=O)c2ccc(N)cc2)no1`, the outcome in assay [2] and in assay [3] was inactive.
